High-throughput results from PubChem.
Most compounds without a hit are left out; they make up all but 8.3% or so of the library.
RORgamma inh = ROR gamma (mouse) transcription inhibition | AID 2551 | hit rate 5.4% among 310,000 | P51450 | Potency, µM (highest dose often 53.6 µM), most hits filed as inhibitors | Drosophila S2 Gal4-RORgamma UAS-luciferase reporter, 20 h; further: nearly all actives have a fitted effect of over 60% in size
Target sequence (P51450 whole entry, looked up, the tested form may be a part): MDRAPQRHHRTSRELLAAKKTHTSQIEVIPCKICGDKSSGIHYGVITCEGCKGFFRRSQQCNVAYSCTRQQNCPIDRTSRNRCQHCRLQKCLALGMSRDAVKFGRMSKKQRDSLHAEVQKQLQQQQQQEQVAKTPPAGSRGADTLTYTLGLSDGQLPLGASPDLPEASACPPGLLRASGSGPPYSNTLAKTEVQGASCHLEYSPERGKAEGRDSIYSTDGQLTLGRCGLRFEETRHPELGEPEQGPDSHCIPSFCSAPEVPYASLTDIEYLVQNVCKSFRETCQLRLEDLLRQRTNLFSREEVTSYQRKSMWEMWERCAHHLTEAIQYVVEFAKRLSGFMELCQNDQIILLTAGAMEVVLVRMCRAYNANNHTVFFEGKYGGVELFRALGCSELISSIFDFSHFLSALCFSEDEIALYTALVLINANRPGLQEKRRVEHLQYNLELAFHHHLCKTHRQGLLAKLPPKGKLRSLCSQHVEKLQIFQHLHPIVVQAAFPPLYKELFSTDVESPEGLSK
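ROR gamma transcriptional activity was tracked as Gal4-UAS luciferase output in stably transfected Drosophila Schneider cells, with compound added 1 hr before 700 uM copper sulfate induction and a 20 hr ambient-temperature incubation.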
Giardia kill = kills Giardia lamblia | hit rate 0.15% among 340,000 | Giardia lamblia trophozoite viability | activity change, % at 7.66 µM, hits read low | AID 540267; in the data active means activity change below about -80%; inconclusive means between about -30% and that limit;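 further: parasites exposed to compound for two days anaerobically before the ATP read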
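Trophozoites 100 cells/well + cpd; 48 hrs, 37 deg C, anaerobic. ATPLite 1-Step added, 15-30 min RT, luminescence read (ATP-based viability).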
SW480 rereplic = induces DNA re-replication in SW480 colon adenocarcinoma cells. SW480 DNA re-replication, Hoechst DNA content imaging, 48 h. Potency, µM (top dose mostly 46.1 µM), most hits filed as activators. hit rate 1.8% among 340,000; further: nearly all actives have a fitted effect of over 55% in size
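Quantitative HTS format with DMSO vehicle controls; 48 hr drug incubation at 37 C, then 40 min Hoechst staining and scanning imager measurement at 405 nm excitation.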
BCR signal inh = blocks chronic active B-cell receptor signaling. hit rate 0.05% among 340,000. ABC-DLBCL IkBa-CBG/CBR reporter, luminescence ratio, 4 h. Potency, µM (top dose mostly 46.1 µM), hits mostly inhibitors; active means well fitted inhibition curve with a large enough effect in the signal ratio, with a control signal flat, not every such curve was filed as active; inconclusive means small, poorly fitted or top-dose-only effect, or effect the other way, or a change in a side signal; the % refers to the signal ratio
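Concentration-response series (up to 46 uM) were applied to TMD8 dual-reporter cells for 4 h at 37C with doxycycline. Green/red ratio, after filter-overlap correction, defined %Activity; red signal alone was normalised to basal cells and zero luminescence.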
Gal4-VP16 FLuc = Gal4-VP16 reporter inhibition counter-screen | Drosophila S2 Gal4-VP16 UAS-luciferase, luminescence, 20 h | hit rate 3.5% among 310,000 | Potency, µM (doses to about 53.6 µM), actives largely listed as inhibitors;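 further: Gal4-VP16 expression switched on by copper sulfate through the metallothionein promoter; nearly all actives have a fitted effect of over 50% in size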
MCF10A rerep = inducers of DNA re-replication in MCF 10A breast cells. hit rate 2.9% among 350,000. AID 624296. Potency, µM (doses to about 46.1 µM), actives largely listed as activators. MCF 10A DNA re-replication, Hoechst nuclear intensity, 48 h; further: nearly all actives have a fitted effect of over 50% in size
Hits are given with their value; - = inactive; ? = inconclusive; . = no result shown; [ ] = dose if it differs, or a comment. Unless noted, the call rests on the fitted dose curve; in most records, active means well fitted curve in the direction sought with a large enough effect; inconclusive means small, poorly fitted or top-dose-only effect, or another doubt; inactive means no such curve, though single readings can be large; an effect the other way counts as inactive or inconclusive.

SMILES	RORgamma inh	Giardia kill	SW480 rereplic	BCR signal inh	Gal4-VP16 FLuc	MCF10A rerep
Cc1ccc(C(=O)NC(=S)Nc2ccc(NC(=O)c3cccc(Cl)c3)cc2)cc1	?	-	.	-	10µM	?
CN(C)CCNC(=O)c1cccc(S(=O)(=O)Nc2ccccc2F)c1	-	-	-	-	-	-
Cc1cccc(OCc2nnc(SCC(=O)N3c4ccccc4CC3C)n2C)c1C (centres undefined)	?	-	-[9.22 µM]	?	14µM	-
CCCCCN(C(=O)CSc1n[nH]c(-c2ccc(C)cc2)n1)c1c(N)n(CCCC)c(=O)[nH]c1=O	.	-	?	?	.	-
Cc1cc(NCCC(C)C)n2nc(C)c(-c3ccccc3)c2n1	-	-	-	?	-	15µM
N#CCCN(Cc1ccccc1)C(=S)NC(=O)c1ccccc1	0.355µM	-	?	-	0.708µM	-
CCOc1ccccc1/C=N/n1nnnc1N	-	-	?	-	-	-
CC(C)C(=O)Nc1cccc(NC(=S)NC(=O)c2ccc(Cl)cc2)c1	6.31µM	?	-	?	?	?
CC1=NN(C(N)=S)C(=O)C1N=Nc1c(C)n(C)n(-c2ccccc2)c1=O (centres undefined)	.	-	-	.	.	-
CCCOc1c(OC)cccc1C1CC(=O)Nc2cc3c(cc21)OCO3 (centres undefined)	-	-	16µM	?	-	5.8µM
COc1ccc(S(=O)(=O)N2CCCCC2)cc1NC(=O)CN(Cc1ccco1)Cc1ccco1	.	-	-	-	.	21µM
CNC(=O)c1c2c(nc3ccc(Br)cc13)CCCC2	-	-	-	-	-	-
CCOC(=O)C(NC(C)=O)C(=O)Nc1ccc(C)cc1C (centres undefined)	-	-	-	-	-[10 µM]	-
Cc1cccc(Cn2c(C)nc3c(N)c(C)c(C)cc32)c1	13µM	-	-	-	?	-
Cc1ccccc1OCCSc1nc2ccccc2n1CCC(=O)O	-[1.91 µM]	-	-	-	-	-
CCOc1ccc(NC(=S)Nc2cc(OC)c(Cl)cc2OC)cc1	10µM	-	-	-	22µM	-
C=C(C)CNC(=S)N=Nc1c(O)[nH]c2ccc([N+](=O)[O-])cc12	2.5µM	-	-	?	13µM	-
C=C(C)CNC(=S)N/N=C/c1ccc(NC(C)=O)cc1	?	-	-	-	-	-
Cc1cc(SCC(=O)Nc2ccc(O)cc2)n2nc(C)c(-c3ccccc3)c2n1	-	-	-	?	-	?
O=C/C(=C\Nc1ccc(Cl)cn1)c1nc2cc(Cl)ccc2o1	?	-	-	.	-	16µM
COC(=O)c1ccc(C2=NOC(C)(c3nnc(-c4cccc(Cl)c4)o3)C2)cc1 (centres undefined)	.	-	-	.	.	-
O=C(/C=C/c1cccc([N+](=O)[O-])c1)c1ccccc1	-	.	.	.	-	.
BrC(=C\c1ccccc1)/C=N/Nc1nc(N2CCOCC2)nc(N2CCOCC2)n1	-	-	-	-	?	?
O=C(NCc1ccc(F)cc1)C(=O)Nc1nc(C23CC4CC(CC(C4)C2)C3)cs1	5.6µM	-	?	-	4µM	18µM
CCC(C)c1ccc(C(C)NC(=S)NCc2ccc(F)cc2)cc1 (centres undefined)	2.8µM	-	?	?	5µM	?
SMILES	RORgamma inh	Giardia kill	SW480 rereplic	BCR signal inh	Gal4-VP16 FLuc	MCF10A rerep
COC(=O)c1ccc(Nc2cc(C)nc3ccc(C)cc23)cc1	?	-	18µM	?	-	18µM
CCOC(=O)C1=C(C)NC(SCC(=O)Nc2nc(C)cs2)=C(C#N)C1c1cccs1 (centres undefined)	-	.	.	?	-	.
O=c1cnc2cnc(Nc3ccccc3)nc2n1C[C@H]1CCCO1	-	.	.	.	?	.
C=CCNC(=S)Nc1sc2c(c1C(N)=O)CCCC2	11µM	-	-	-	?	?
O=C(CN1CCN(C(C(=O)Nc2ccc(Cl)cc2C(F)(F)F)c2ccccc2)CC1)NC1CC1 (centres undefined)	.	-	-	-	.	-
O=c1cc(-c2ccccc2Cl)oc2ccc([N+](=O)[O-])c(O)c12	-	-	-	-	-	0.366µM
CC1CCC(NC(=O)N(CCCl)N=O)CC1 (centres undefined)	-	-	-	.	-	-
COc1cc(/C=N/N2C(=O)CSC2=S)ccc1O	-	-	-	-	-	-
BrC(/C=C\c1ccccc1)=N/Nc1nc(N2CCOCC2)nc(N2CCOCC2)n1	-	-	?	?	-	10µM
COc1ccc(-n2cc(-c3ccccc3)c3c(NN4CCOCC4)ncnc32)cc1	4.5µM	-	-	-	?	?
CCOC(=O)c1c(C)[nH]c(C(=O)OCC(=O)Nc2cc(Cl)ccc2OC)c1C	-	-	?	-	-	-
O=C(NCCc1ccco1)C(=O)NCC1CCCN1S(=O)(=O)c1ccccc1 (centres undefined)	.	-	16µM	-	.	?
CC(OC(=O)c1ccc(NC(=O)CC#N)cc1)C(=O)NCCC1=CCCCC1 (centres undefined)	.	-	-	-	.	-
Cc1ccc(Nc2cc(-c3ccccc3)nc3ncnn23)cc1	11µM	-	-	-	?	-
CNC(=S)N=Nc1c(O)[nH]c2ccc(C(C)C)cc12	4µM	-	-	-	2.8µM	-
COC(CN(C)C(=O)c1ccc2c(c1)NC(=O)c1ccccc1S2)OC	-	-	-	?	-	-
CC12CCC(=O)C=C1CCC1C2CCC2(C)C(c3csc(N)n3)CCC12 (centres undefined)	.	-	?	.	.	16µM
CCn1c(C(c2ccccc2)c2ccccc2)n[nH]c1=S	?	-	-	?	?	-
O=C(c1ccc(F)cc1)C1CCN(Cc2ccc(F)cc2)CC1	-	-	-	-	-	-
C=CCn1c(N)cc(=O)nc1SC(CC)C(=O)Nc1ccc(C(C)=O)cc1 (centres undefined)	-	-	-	-	-	-
COc1ccc2ccc3c(c2c1)N=CC1(O3)N(C)c2ccccc2C1(C)C (centres undefined)	?	-	-	?	-	?
CCN(CC(=O)NC(C)C)Cc1nc2c(Br)cc(Br)cc2c(=O)[nH]1	2.2µM	-	-	?	7.1µM	-
Cc1nc2c(sc3nc(N4CCOCC4)c4c(c32)CC(C)(C)OC4)c(-c2ccccc2)c1C(=O)O	-	-	21µM	-	-	2.9µM
CCC(CO)Oc1cc(NC(=O)c2ccccc2F)c2ncn(C(C)C)c2c1 (centres undefined)	.	-	-	-	.	-
CC(=O)Nc1cccc(OC(=O)COc2ccc(Br)cc2)c1	-	-	29µM	-	-	-
CCC(=O)Nc1nc2ccccc2n1CCN1CCOCC1	14µM	-	-	-	?	-
Cc1ccc(/C=N/NC(=O)c2ccc(-c3ccccc3)cc2)o1	13µM	-	-	-	?	?
Cc1c(Br)c(O)c(Br)c2sc(=O)oc12	-	-	-	-	-	-
